Assay results published in the supplement of paper PMC11732987, “Enantioselective OTUD7B fragment discovery through chemoproteomics screening and high-throughput optimisation” (Communications Chemistry, 2025).

Columns and labels:
Test in all cases: log2 ratio of Biotin-Ahx-Ub-VS probe labelling (fragment/DMSO); higher = less target engagement (more negative = stronger competition), active = hit call of the paper (q ≤ 0.05, log2 ratio ≤ -1)
Details in all cases: compound concentration: 200 uM; treatment time: 3 h
[1] = molecular target: USP34 (UniProt Q70CQ2)
USP34, sequence (Q70CQ2 whole entry, the tested form may be a part): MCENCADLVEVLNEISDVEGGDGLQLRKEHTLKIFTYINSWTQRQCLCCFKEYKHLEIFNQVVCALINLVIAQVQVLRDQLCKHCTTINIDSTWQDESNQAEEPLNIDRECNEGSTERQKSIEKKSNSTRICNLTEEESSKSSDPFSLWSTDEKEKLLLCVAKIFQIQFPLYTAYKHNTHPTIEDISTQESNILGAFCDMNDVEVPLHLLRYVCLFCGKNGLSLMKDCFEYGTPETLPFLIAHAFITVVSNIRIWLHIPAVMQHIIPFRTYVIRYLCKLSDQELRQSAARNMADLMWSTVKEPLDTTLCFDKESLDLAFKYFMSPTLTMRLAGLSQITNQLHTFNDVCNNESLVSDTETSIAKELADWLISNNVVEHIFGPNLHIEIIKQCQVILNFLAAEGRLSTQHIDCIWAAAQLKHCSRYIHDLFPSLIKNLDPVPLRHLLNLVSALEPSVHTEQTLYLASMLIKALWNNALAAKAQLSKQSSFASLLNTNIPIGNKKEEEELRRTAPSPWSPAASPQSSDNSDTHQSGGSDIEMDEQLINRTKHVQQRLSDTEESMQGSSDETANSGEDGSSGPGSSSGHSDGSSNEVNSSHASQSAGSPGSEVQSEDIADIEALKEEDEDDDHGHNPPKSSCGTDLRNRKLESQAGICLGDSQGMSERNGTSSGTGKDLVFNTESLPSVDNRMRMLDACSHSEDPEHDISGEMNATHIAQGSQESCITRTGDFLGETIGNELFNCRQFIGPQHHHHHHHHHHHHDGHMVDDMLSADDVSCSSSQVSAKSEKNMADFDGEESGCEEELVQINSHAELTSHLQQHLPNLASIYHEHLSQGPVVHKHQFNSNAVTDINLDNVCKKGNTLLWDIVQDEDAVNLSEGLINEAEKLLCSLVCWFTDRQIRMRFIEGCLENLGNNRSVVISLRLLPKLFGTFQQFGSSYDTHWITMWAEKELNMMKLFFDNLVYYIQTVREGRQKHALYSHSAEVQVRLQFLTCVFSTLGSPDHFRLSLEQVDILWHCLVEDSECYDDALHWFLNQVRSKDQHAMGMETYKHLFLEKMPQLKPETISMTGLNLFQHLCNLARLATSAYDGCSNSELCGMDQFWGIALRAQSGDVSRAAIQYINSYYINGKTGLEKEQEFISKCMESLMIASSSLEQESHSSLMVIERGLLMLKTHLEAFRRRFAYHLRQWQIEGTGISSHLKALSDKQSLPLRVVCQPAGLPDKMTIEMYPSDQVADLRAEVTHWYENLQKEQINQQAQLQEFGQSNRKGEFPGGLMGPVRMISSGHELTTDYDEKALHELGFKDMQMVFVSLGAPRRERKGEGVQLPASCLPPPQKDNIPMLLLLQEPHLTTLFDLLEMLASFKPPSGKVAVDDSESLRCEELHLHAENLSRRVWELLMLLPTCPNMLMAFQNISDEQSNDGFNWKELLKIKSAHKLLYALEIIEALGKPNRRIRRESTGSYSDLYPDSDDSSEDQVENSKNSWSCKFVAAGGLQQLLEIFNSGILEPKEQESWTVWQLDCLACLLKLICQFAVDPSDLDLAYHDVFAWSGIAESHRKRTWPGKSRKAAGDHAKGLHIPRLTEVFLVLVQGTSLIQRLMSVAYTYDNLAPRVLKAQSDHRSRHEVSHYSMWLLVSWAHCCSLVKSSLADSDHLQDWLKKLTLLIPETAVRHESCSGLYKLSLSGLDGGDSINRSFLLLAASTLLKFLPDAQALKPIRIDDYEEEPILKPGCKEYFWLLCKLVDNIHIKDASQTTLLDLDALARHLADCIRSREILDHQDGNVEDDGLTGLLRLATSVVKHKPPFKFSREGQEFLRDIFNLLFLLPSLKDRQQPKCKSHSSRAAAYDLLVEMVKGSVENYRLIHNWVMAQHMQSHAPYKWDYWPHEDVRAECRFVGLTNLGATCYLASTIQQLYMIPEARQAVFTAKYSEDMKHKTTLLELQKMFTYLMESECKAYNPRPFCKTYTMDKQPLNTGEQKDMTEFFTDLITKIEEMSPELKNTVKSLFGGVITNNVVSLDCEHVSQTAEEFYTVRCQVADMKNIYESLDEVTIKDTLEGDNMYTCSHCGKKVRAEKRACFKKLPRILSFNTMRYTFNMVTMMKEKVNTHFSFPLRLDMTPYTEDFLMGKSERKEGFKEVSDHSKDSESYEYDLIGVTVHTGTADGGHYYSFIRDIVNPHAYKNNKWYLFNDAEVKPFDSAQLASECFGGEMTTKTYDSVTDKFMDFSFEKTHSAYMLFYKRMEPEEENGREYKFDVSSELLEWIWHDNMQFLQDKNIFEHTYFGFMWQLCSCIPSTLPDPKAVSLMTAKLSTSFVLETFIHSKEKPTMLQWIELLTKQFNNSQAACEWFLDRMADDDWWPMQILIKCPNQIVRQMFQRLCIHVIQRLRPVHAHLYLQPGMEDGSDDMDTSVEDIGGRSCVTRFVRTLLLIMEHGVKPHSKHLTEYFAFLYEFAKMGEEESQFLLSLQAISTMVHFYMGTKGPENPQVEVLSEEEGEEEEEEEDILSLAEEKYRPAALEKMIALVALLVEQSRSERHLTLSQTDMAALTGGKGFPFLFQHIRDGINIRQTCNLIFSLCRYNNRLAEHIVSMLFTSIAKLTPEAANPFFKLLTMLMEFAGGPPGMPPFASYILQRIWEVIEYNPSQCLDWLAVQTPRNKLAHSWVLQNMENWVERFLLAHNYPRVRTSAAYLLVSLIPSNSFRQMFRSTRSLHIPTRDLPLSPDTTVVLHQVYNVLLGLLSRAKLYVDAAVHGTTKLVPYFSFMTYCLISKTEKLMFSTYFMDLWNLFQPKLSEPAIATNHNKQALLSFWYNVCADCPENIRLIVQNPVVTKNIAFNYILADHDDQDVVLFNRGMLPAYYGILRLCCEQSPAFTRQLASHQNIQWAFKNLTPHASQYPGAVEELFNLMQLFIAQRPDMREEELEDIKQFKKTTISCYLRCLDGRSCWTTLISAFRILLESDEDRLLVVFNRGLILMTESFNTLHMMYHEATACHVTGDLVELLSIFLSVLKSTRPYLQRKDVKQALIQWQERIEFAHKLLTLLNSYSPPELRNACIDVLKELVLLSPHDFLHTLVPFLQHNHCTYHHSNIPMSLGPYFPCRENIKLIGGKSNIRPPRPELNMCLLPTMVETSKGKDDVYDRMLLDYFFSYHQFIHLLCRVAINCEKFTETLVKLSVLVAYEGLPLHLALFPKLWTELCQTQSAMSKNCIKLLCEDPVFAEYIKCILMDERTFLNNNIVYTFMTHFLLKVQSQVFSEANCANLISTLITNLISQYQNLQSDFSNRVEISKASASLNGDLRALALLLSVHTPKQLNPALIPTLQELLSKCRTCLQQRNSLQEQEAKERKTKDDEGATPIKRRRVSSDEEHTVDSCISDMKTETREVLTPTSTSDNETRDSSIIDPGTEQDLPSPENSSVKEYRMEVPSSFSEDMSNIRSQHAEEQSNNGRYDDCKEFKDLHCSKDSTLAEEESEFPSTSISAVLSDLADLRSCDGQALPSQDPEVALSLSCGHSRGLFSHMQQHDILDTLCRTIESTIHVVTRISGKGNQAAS
Outline: (§1)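 HEK293T lysate, 495 µg per sample in Tris/CHAPS/IGEPAL buffer with protease inhibitors, was treated in triplicate with fragment at 200 µM or vehicle for 3 h and then with Biotin-Ahx-Ub-VS at 0.5 µM final for 1 h. Labelled DUBs were NeutrAvidin-enriched, digested with LysC and trypsin, and run by diaPASEF LC-MS/MS. Spectronaut label-free quantities were global-median-normalised, and values are average log2 fragment/vehicle ratios by unpaired t-test on proteins with ≥2 unique peptides.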

[2] = molecular target: T1, USP36 (UniProt Q9P275)
T1 sequence (whole entry): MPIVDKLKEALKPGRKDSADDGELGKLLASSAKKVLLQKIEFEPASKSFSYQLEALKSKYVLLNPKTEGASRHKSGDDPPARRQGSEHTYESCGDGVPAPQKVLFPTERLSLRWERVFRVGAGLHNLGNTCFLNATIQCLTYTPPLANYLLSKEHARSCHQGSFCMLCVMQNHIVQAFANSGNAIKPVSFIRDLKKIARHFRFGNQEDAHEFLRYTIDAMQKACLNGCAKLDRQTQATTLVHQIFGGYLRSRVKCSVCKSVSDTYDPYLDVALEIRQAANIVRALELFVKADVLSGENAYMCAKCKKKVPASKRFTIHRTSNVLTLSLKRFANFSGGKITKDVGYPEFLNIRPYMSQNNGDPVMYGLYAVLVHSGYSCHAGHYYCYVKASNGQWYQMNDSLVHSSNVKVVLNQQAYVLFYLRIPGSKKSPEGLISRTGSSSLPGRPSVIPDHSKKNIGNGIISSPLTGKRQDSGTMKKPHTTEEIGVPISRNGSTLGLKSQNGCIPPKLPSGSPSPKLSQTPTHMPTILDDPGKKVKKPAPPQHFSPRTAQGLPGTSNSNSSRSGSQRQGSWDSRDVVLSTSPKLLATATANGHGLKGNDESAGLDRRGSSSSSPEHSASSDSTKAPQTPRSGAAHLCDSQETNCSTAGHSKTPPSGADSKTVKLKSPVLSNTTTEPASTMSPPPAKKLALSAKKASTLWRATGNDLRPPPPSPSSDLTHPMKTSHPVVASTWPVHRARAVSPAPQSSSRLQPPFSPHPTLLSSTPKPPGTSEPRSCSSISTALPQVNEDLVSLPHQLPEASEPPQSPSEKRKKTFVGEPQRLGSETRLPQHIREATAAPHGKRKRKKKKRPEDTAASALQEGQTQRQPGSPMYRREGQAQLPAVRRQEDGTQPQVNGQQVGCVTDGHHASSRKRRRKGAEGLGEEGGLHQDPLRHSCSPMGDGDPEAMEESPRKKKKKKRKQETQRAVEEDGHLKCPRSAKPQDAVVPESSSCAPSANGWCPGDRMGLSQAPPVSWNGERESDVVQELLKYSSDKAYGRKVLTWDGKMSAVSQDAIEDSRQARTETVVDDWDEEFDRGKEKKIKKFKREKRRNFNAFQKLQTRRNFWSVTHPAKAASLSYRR
Outline: as §1

[3] = molecular target: T2, USP38 (UniProt Q8NB14)
T2 sequence (whole entry): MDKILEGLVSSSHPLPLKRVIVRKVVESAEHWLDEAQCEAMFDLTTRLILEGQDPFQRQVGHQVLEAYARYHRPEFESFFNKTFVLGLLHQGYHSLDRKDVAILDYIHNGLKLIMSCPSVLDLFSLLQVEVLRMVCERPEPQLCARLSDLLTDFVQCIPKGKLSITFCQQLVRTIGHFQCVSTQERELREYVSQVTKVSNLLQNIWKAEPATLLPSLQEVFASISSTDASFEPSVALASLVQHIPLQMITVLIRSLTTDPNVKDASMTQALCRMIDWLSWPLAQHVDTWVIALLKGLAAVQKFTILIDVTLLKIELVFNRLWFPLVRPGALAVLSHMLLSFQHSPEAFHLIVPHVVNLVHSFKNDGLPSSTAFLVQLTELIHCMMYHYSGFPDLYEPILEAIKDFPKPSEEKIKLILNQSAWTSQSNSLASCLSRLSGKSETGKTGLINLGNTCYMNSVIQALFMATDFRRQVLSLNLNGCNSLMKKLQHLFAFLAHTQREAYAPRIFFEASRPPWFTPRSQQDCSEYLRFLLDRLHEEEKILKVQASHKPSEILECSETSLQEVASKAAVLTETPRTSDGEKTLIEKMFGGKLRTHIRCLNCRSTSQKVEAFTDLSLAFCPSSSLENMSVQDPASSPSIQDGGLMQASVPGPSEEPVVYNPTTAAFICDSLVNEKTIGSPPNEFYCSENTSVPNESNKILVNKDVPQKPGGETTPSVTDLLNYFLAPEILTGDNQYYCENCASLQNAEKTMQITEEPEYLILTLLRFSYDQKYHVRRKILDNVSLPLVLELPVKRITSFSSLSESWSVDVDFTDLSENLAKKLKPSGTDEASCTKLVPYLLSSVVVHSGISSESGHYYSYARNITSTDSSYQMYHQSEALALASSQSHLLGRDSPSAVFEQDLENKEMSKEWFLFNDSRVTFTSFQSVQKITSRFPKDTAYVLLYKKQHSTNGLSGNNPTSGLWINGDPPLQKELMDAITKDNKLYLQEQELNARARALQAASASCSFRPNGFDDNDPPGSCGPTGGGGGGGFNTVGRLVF
Outline: as §1

[4] = molecular target: T3, USP39 (UniProt Q53GS9)
T3 sequence (whole entry): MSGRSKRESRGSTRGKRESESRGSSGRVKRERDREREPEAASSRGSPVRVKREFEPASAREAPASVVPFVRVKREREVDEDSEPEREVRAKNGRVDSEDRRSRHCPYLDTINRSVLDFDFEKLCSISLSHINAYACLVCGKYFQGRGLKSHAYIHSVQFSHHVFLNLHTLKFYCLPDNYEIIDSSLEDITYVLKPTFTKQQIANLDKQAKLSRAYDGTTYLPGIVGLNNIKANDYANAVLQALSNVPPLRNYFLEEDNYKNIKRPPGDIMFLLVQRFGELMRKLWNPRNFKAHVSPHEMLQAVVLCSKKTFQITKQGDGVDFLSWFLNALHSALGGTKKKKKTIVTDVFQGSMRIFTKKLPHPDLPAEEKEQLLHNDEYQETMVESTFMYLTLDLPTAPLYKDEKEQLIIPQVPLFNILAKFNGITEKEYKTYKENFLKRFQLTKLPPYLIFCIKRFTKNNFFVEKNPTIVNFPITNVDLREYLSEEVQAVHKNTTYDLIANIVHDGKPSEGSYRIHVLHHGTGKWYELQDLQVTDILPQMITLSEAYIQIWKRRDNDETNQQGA
Outline: as §1

[5] = molecular target: T4, USP4 (UniProt Q13107)
T4 sequence (whole entry): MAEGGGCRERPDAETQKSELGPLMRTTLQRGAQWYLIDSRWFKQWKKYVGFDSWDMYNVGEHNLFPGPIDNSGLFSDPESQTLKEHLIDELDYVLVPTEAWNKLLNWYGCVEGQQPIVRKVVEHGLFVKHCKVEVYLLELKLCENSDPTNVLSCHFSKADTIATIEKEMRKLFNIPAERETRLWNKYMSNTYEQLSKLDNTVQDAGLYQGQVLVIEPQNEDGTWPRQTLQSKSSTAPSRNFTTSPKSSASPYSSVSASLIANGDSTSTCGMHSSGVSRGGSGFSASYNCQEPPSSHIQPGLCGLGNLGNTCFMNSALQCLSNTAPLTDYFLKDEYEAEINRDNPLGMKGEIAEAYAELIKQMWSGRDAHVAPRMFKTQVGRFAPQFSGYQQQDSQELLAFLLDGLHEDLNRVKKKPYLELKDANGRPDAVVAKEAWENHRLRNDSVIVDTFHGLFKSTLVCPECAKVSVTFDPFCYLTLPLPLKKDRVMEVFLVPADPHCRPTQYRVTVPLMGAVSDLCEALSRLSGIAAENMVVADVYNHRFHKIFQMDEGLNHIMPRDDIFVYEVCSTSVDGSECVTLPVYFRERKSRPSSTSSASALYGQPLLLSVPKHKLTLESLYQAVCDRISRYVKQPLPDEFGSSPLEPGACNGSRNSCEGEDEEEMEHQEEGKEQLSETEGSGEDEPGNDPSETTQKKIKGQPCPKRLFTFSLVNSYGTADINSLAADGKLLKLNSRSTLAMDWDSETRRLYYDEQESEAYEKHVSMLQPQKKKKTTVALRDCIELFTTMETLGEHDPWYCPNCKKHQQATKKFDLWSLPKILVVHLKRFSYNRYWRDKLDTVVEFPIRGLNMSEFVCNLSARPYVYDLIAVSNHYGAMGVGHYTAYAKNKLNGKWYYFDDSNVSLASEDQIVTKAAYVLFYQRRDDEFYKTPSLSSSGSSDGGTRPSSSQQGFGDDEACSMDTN
Outline: as §1

Measured: log2 ratio of Biotin-Ahx-Ub-VS probe labelling

Cl.O=C(CCl)N1CCn2cncc2C1
inactive: [1] -0.401 | [2] -0.24 | [3] -0.142 | [4] -0.167 | [5] -0.285
